# PubChem BioAssay AID1578 (Sanford-Burnham Center for Chemical Genomics, 2009)
# Screen size: about 290,000 compounds; about 3,000 (1%) were called active. Rule as the data show it: active = inhibition mostly above about 36% (no sharp cut-off); inactive = mostly below about 34%. This excerpt belongs to a sample that is enriched for actives.
# Assay: inhibition of NOD1-driven NF-kB reporter – cell-based, luminescence, uHTS, primary screen (AID 1578);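 also: HEK-293T reporter cells stimulated with the NOD1 agonist gamma-tri-DAP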
# Conditions: NOD1-driven NF-kB luciferase reporter cells, at 4 µM, hits give high values
row,Compound,inhibition
1,COc1cccc(/C=C(/C#N)c2ccc(Cl)cc2)c1OCc1cccc(C(=O)O)c1,14.4% (inactive)
2,N#Cc1cc([N+](=O)[O-])ccc1NCC1CCCO1 (stereo unspecified),-26.2% (inactive)
3,COc1cccc(NC(=O)C2COc3ccccc3O2)c1 (stereo unspecified),104% (active)
4,COc1cc2c3nnc(-c4ccc(F)cc4)c-3cn(Cc3ccc(F)cc3)c2cc1OC,108% (active)
5,CCN(CC)S(=O)(=O)c1ccc(N2CCCC2)c(NS(=O)(=O)c2ccccc2)c1,4.1% (inactive)
6,CCN(CC)C(=S)SSC(=S)N(CC)CC,91.1% (active)
7,C=CCOc1cccc(C(=O)/C=C2/C(=O)Nc3ccccc32)c1,-3.7% (inactive)
8,O=C(Nc1nnc(CSCc2ccc(F)cc2)s1)c1ccc([N+](=O)[O-])cc1,1.6% (inactive)
9,O=C1N(c2ccccc2)C[C@@H]2C[C@@H](c3cccs3)N3CCC[C@@]123,-35.1% (inactive)
10,O=S(=O)(Nc1nc2ccccc2[nH]1)c1ccc2ccccc2c1,56.9% (inactive)
11,CCN(CC)S(=O)(=O)c1cccc(NC(=O)COC(=O)CCC(=O)c2ccc(F)cc2)c1,-40.1% (inactive)
12,CC(C)(C)c1ccc(N/N=C(\C#N)S(=O)(=O)C(C)(C)C)cc1,41% (active)
13,O=C(Nc1ccc(S(=O)(=O)N2CCCC2)cc1)c1cc(=O)c2ccccc2o1,-3.6% (inactive)
14,O=C(CSc1cccc2cccnc12)N/N=C/c1cccc(O)c1,-22% (inactive)
15,N=C1SC(CC(=O)Nc2ccc([N+](=O)[O-])cc2)C(=O)N1c1ccccc1 (stereo unspecified),-6.5% (inactive)
16,CCN=C1NN=C(c2cc(C)n(CCc3ccccc3)c2C)CS1,-15% (inactive)
17,Cc1nn(C(C)(C)C)c(OC(=O)c2ccc(Br)o2)c1Sc1ccccc1,19.3% (inactive)
18,CN(C1=C(NC(=O)c2ccccc2)C(=O)c2ccccc2C1=O)C1CCS(=O)(=O)C1 (stereo unspecified),-26.1% (inactive)
19,CCOC(=O)C1CCN(S(=O)(=O)c2cccc3nonc23)CC1,-27.8% (inactive)
20,COc1cc(OC)c(OC)cc1/C=C/c1cc(C(F)(F)F)[nH]c(=O)n1,-1% (inactive)
21,CC(C)(C)OC(=O)N1CCOCCOCCN(C(=O)OC(C)(C)C)CCOCCOCC1,4.4% (inactive)
22,O=C(NCc1ccccc1)C1=C[C@@H](c2csc3ccccc23)C[C@@H](OCc2ccc(CO)cc2)O1,43.8% (active)
23,COc1c(C(=O)NC(=S)Nc2nnn(C)n2)cc2ccccc2c1Br,29.6% (inactive)

row,Compound,inhibition
1,CC(=O)C1=C(O)C(=O)N(Cc2ccccc2)C1c1ccco1 (stereo unspecified),-9.8% (inactive)
2,CCOC(=O)Cn1cncc1-c1ccc([N+](=O)[O-])cc1,10.5% (inactive)
3,COc1ccc(C(C)C)cc1S(=O)(=O)N1CCC(C(=O)NCc2cccnc2)CC1,-9.3% (inactive)
4,COc1ccc(/C=N\NC(=O)c2ccccc2F)cc1COc1ccc(F)cc1F,31.2% (inactive)
5,O=C1CCC(=O)N1CC1CC2CCC1C2 (stereo unspecified),0.2% (inactive)
6,CCOC(=O)c1c(COc2ccccc2)oc2ccc(O)cc12,0% (inactive)
7,O=C(CSc1nc2scc(-c3ccccc3)c2c(=O)[nH]1)N1CCCCC1,-9.2% (inactive)
8,COCCc1nnc(NC(=O)C23CC4CC(CC(C4)C2)C3)s1,-34.2% (inactive)
9,CCOc1ccc(C(Nc2cccnc2)c2cc(Cl)c3cccnc3c2O)cc1 (stereo unspecified),67.5% (active)
10,Cc1n[nH]c(C)c1CCCCOc1ccc([N+](=O)[O-])cc1,-1.4% (inactive)
11,CNS(=O)(=O)c1cc(N(C)S(=O)(=O)c2ccc(C)cc2)c(C)cc1C,-1.6% (inactive)
12,Cc1cccc(N2CCCn3c2nc2c3c(=O)n(CCN3CCOCC3)c(=O)n2C)c1,17.7% (inactive)
13,COc1ccc(C2NCCc3cc(OC)c(OC)cc32)cc1OC (stereo unspecified),-2.7% (inactive)
14,O=c1o[nH]c(-c2ccccc2)c1N=Nc1c(F)cccc1Cl,37% (active)
15,O=C(COc1cccc(Cl)c1)Nc1nc(-c2ccc(S(=O)(=O)N3CCOCC3)cc2)cs1,53.1% (inactive)
16,CCOC(=O)c1sc(NC(=O)c2cccc(S(=O)(=O)N3c4ccccc4CC3C)c2)cc1C (stereo unspecified),6.7% (inactive)
17,O=[N+]([O-])c1ccc(-c2ccc(/C=N/Nc3nc(N4CCCC4)nc(N4CCCC4)n3)o2)cc1,-26.6% (inactive)
18,CC(C)Cn1c(N)c(C(=O)COC(=O)Cc2cccs2)c(=O)n(C)c1=O,-8.8% (inactive)
19,CCN1C(=O)N(CC)C2NC(=S)NC21 (stereo unspecified),8.6% (inactive)
20,Cc1cnc(CN(C)Cc2nc(Cc3cccc(C(F)(F)F)c3)no2)[nH]1,-15.7% (inactive)
21,COc1ccc(/C=N/Nc2ccc(C(=O)O)cc2)cc1OC,-8.6% (inactive)
22,C/C(=N\NC(=O)c1ccc2ccccc2c1)c1cccs1,-67.5% (inactive)
23,O=C(CCN1CCCCO1)N1CCCC(N2CCN(c3ccc(F)cc3)CC2)C1 (stereo unspecified),-8.6% (inactive)
